An excerpt weighted towards active compounds, which were near 10% of everything screened.
Six1-Eya2 blk: Six1/Eya2 interaction inhibition; Q15475+O00167; AlphaScreen GST-Six1/His-Eya2 binding, biochemical; active compounds read low; activity change, % (test concentration not listed); hit rate 0.56% among 360,000; AID 651725; in the data active = activity change below about -65%; inconclusive = mostly about -30% to -63%
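Six1/Eya2 binding was read as AlphaScreen signal after compounds were pinned into GST-Six1 plus His-tagged Eya2 (5X stock 250/500 nM) in pH 8.0 Tris/NaCl/TCEP buffer, beads added, then incubated 1 h, 37 C, dark.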
G9a block: blocks human histone lysine methyltransferase G9a; Q96KQ7; G9a H3K9 monomethylation, AlphaScreen, 2 h; Potency, µM (highest dose often 102 µM), hits mostly inhibitors; hit rate 8.8% among 350,000; also: nearly all actives have a fitted effect of over 75% in size
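Using a bead-based AlphaScreen, monomethylated H3K9 product from 2 h room-temperature reactions (G9a 20 nM, peptide 500 nM, SAM 20 uM) was detected with 0.5 ug/mL rabbit anti-H3K9me1 antibody.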
JMJD2A Tudor: inhibitors of human JMJD2A Tudor domain; hit rate 4.4% among 390,000; AlphaScreen JMJD2A-Tudor / H3K4me3 peptide binding; AID 504339; Potency, µM (doses to about 114 µM), hits mostly inhibitors; also: nearly all actives have a fitted effect of over 50% in size
BAZ2B inh: blocks human BAZ2B. Q9UIF8. AlphaScreen BAZ2B-H3K14Ac peptide displacement. Potency, µM (series often up to 114 µM), hits mostly inhibitors. hit rate 4.4% among 360,000. AID 504333; also: nearly all actives have a fitted effect of over 60% in size
Target sequence (Q9UIF8 whole entry, looked up): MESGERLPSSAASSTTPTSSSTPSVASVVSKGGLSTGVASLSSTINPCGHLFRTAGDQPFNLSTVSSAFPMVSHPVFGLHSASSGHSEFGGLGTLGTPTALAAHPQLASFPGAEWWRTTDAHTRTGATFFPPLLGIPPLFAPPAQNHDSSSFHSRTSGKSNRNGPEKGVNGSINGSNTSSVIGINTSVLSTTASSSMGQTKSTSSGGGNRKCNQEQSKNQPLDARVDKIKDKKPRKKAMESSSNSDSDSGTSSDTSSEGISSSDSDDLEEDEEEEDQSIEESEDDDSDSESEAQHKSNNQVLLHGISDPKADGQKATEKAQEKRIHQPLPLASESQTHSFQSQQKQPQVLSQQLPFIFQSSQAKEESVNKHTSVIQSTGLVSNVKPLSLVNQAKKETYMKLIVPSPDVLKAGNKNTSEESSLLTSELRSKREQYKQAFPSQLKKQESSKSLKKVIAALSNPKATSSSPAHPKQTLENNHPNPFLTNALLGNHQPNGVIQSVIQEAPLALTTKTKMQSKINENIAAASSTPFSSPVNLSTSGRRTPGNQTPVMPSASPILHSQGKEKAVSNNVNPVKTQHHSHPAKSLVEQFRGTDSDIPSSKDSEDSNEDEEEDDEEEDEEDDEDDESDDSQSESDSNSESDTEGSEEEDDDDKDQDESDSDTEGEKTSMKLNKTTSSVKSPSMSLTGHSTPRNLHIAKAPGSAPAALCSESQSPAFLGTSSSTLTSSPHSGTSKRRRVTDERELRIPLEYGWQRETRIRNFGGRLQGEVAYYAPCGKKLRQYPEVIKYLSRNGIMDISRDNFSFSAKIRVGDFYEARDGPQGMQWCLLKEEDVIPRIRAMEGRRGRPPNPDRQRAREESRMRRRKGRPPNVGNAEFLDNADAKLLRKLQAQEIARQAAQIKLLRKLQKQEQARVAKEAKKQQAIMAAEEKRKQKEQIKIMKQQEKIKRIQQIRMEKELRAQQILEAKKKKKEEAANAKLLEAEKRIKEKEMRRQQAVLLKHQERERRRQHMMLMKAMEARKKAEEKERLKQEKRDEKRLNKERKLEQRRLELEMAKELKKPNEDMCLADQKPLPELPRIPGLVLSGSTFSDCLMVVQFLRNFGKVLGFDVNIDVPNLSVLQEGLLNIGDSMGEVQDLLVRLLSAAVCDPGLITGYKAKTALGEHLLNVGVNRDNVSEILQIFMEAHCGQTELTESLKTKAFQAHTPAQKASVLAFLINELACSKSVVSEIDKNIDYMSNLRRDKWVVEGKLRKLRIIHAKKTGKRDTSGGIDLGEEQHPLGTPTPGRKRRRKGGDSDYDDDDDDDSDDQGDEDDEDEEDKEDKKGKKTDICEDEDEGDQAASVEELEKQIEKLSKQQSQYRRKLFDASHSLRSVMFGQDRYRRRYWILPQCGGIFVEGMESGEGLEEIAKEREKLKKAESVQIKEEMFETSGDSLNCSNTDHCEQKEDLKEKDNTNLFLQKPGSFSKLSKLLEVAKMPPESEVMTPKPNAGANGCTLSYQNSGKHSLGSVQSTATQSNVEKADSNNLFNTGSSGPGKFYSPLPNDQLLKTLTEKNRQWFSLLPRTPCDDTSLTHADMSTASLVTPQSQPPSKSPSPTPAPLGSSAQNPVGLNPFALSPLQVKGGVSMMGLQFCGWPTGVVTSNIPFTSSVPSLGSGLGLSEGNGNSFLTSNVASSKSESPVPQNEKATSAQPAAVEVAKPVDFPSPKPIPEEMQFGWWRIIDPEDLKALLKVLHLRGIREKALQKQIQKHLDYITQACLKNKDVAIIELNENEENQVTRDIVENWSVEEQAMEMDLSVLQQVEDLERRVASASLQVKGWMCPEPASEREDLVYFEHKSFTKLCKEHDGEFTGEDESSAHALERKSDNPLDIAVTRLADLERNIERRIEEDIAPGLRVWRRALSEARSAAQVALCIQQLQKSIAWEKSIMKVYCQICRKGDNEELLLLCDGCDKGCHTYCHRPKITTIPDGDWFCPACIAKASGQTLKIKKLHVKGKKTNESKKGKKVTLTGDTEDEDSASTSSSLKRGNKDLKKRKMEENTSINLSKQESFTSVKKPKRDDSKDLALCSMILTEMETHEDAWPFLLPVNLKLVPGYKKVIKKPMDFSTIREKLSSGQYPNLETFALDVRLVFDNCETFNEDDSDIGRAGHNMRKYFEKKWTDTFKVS
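Inhibition is scored as reduced AlphaScreen emission. The BAZ2B/b-H3(5-23)K14Ac complex (50 nM each) in PBS pH 7.4, 0.01% Tween-20 meets compound (up to 110 uM) for 30 min at RT before bead addition.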
HP1b chromo inh: blocks HP1-beta chromodomain binding to methylated histone tails; P83916; AlphaScreen HP1-beta / biotin-H3K9me3 peptide binding; Potency, µM (highest dose often 114 µM), hits mostly inhibitors; hit rate 0.56% among 390,000; also: nearly all actives have a fitted effect of over 70% in size
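Compound inhibition of the preformed complex between 50 nM HP1-beta and 50 nM biotinylated H3K9me3 peptide was read by AlphaScreen. Buffer was PBS pH 7.4 with 0.01% Tween-20. Incubations ran 30 min at room temperature, with 10 ug/mL donor/acceptor beads.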
CtBP-E1A inh: blocks the CtBP interaction with E1A; AID 651724; hit rate 0.49% among 340,000; AlphaScreen GST-E1A/His-CtBP binding, 1536-well; active compounds read low; activity change, % (test concentration not listed); in the data active = activity change below about -65%; inconclusive = mostly about -30% to -63%
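In 5 uL wells, 23 nL compound meets equimolar GST-E1A and His-CtBP (5X stock 125 nM each) for 2 h, 37 °C. Beads (5X, 50 ug/mL) then 1 h, 37 °C, dark.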
Hits are given with their value; n = inactive; u = inconclusive; x = no result shown; [ ] = remark or other dose. Unless noted, calls follow the shape of the dose curve; as a rule, active = well fitted inhibition curve with a large enough effect; inconclusive = small, poorly fitted or top-dose-only effect; inactive = no such curve, though single readings can be large or run the other way.

SMILES	Six1-Eya2 blk	G9a block	JMJD2A Tudor	BAZ2B inh	HP1b chromo inh	CtBP-E1A inh
NC(=O)CSC1=N/C(=C\c2ccco2)C(=O)N1c1ccc(OC(F)F)cc1	n	u	u	n	n	n
Cc1c(C(=O)NNC(=S)Nc2ccc(S(N)(=O)=O)cc2)oc2ccccc12	n	11µM	u	n	n	n
COC(=O)CCC(=O)OC1(C)C(=O)C2=COC(c3ccc(OC)cc3)=CC2=C(Br)C1=O (stereo not drawn)	n	u	32µM	45µM	u	u
O=C(CN1C(=O)COc2ccc(S(=O)(=O)N3CCOCC3)cc21)N1CCN(c2ccccc2)CC1	x	n	n	n	n	x
CCc1ccccc1NC(=O)c1ccc2[nH]c(C)c(C)c2c1	x	n	n	n	n	x
CCC(CO)NCC#Cc1ccccc1 (stereo not drawn)	n	56.2µM	n	n	n	n
O=[N+]([O-])c1cccc(S(=O)(=O)Nc2ccc(S(=O)(=O)N3CCCC3)cc2)c1	n	x	n	x	n	n
C#CCOCCOCCOCCNc1nc(N2CCN(C(=O)CCCCCCCCCCNC(=O)[C@@H](CCSC)n3cc(CCO)nn3)CC2)nc(N2CCN(C(=O)CCCCCCCCCCNC(=O)[C@H](CCCN=C(N)N)n3cc(C[C@@H](C)CC)nn3)CC2)n1	n	n[2.33 µM]	45µM	50µM	n	n
CCOC(=O)c1[nH]c(C)c(CCC(=O)NCc2ccc(N(C)C)cc2)c1C	x	u	u	n	n	x
Cc1nc(-c2cccnc2)sc1CCNS(=O)(=O)c1ccc(F)cc1	x	n	n	n	n	x
O=C(NC(=S)Nc1cccc(O)c1)c1ccco1	n	50.1µM	n	n	n	x
COc1ccc(C2=CC3=C(Br)C(=O)C(C)(OC(=O)c4ccc(Cl)nc4)C(=O)C3=CO2)cc1 (stereo not drawn)	n	n	79µM	56µM	50µM	n
Cc1ccc(S(=O)(=O)/N=C/c2c(O)ccc3ccccc23)cc1	n	4µM	u	n	n	x
C#CCOCCOCCOCCNc1nc(N2CCN(C(=O)[C@H](CCC(=O)O)n3cc(C(N)CC(C)C)nn3)CC2)nc(N2CCN(C(=O)[C@H](Cc3ccc(O)cc3)n3cc(C(N)CC(C)C)nn3)CC2)n1 (stereo partly drawn)	n	u	79µM	79µM	n	n
COc1ccc(NC(=S)NNC(=O)CNc2ccc(Cl)cc2)cc1	n	10µM	n	u	n	n
Cc1nc([N+](=O)[O-])c(C(=O)OCc2cccc(Br)c2)n1C	n	50µM	n	n	n	n
CN(C)CC(C)(C)CNC(=S)Nc1ccc(S(=O)(=O)N2CCOCC2)cc1	n	n	n	n	n	n
Cc1ccc(C(=O)OCC(=O)NCc2ccco2)s1	n	79.4µM	35.5µM	n	n	n
CC(C)CC(=O)NCc1ccc2[nH]c3c(c2c1)CCCC3	n	39.8µM	n	x	n	x
CN(C)c1ccc(N/C=C/C(=O)C(C)(C)C)cc1	u	u	50µM	40µM	n	u
CCOC(=O)N/N=C(C)/C=C/c1ccco1	n	11µM	n	n	n	n
Cc1ccc(CNC(=O)COC(=O)c2cncc(Br)c2)cc1	n	u	n	n	n	n
COc1ccc(/C=C/C2=CC(C)(C)NC(=S)N2)cc1	n	8.91µM	n	n	n	n
O=C(O)/C=C/C(=O)c1ccc2c(c1)NC(=O)CO2	u	3.2µM	n	n	n	n
Cc1ccc(CNC(=O)C(C)n2ccc3cc(S(=O)(=O)N4CCCC4)ccc32)cc1 (stereo not drawn)	x	n	n	n	n	x
SMILES	Six1-Eya2 blk	G9a block	JMJD2A Tudor	BAZ2B inh	HP1b chromo inh	CtBP-E1A inh
CCC1(C)Cc2ccccc2-c2nc(NCCO)n(-c3ccc(C)cc3)c(=O)c21 (stereo not drawn)	n	n	n	n	n	n
COc1cc(/C=N/Nc2ccc(Cl)nn2)cc(OC)c1O	u	16µM	n	n	u	u
CCOc1cc2[nH]c(=S)n(Cc3ccc(C(=O)NCCCN(CC)CC)cc3)c(=O)c2cc1OCC	n	35µM	u	n	n	u
Cc1c(C(=O)NCC2COc3ccccc3O2)oc2ccc(S(=O)(=O)N3CC(C)CC(C)C3)cc12 (stereo not drawn)	n	n[2.33 µM]	n	n	n	n
Cc1noc(Cn2c(=O)c3cc4c(cc3n(CC(=O)Nc3ccc(C(C)C)cc3)c2=O)OCO4)n1	x	n	n	n	n	x
CCc1nnc(NC(=O)c2ccccc2NC(=O)C2CCN(C(=O)c3ccco3)CC2)s1	x	x	n	x	n	x
CC(=O)Oc1ccc(/C=C2/SC(=S)N(Cc3ccccc3)C2=O)cc1	n	u	u	3.5µM	u	n
Cc1cccc(Nc2nnc(-c3ccc(N4CCOCC4)c([N+](=O)[O-])c3)c3ccccc23)c1	n	10µM	u	u	n	n
Cn1nnnc1Sc1ncnc2scc(-c3ccc(S(C)(=O)=O)cc3)c12	x	x	n	x	x	x
Cn1cc(C(=O)NCc2ccccc2)c(=O)c2cc(S(=O)(=O)N3CCCCCC3)ccc21	x	n	n	n	n	x
CCc1ccc(CNC(=O)CCc2c(C)nn(-c3ccc(N4CCCC4)nn3)c2C)cc1	x	n	n	u	n	x
CN(C)CC(C(=O)c1ccccc1)c1ccccc1 (stereo not drawn)	n	n[12.7 µM]	n	n	n	n
CCOC(=O)c1c(CSc2ccsc2)n(C)c2cc(Br)c(O)c(CN(C)C)c12	n	32µM	u	u	n	n
C/C(N)=C(/C#N)C(=O)CSc1nnnn1-c1ccc(C)cc1C	n	n	n	n	n	n
O=S1(=O)c2ccccc2N(Cc2ccc(Cl)cc2)c2ccccc21	x	n	n	n	n	x
COc1ccc(Cl)cc1NC(=O)CSC1=Nc2ccccc2C2=NC(CC(=O)NCc3cccs3)C(=O)N12 (stereo not drawn)	x	n	n	n	n	x
NCC1O[C@@H](OC2C(N)CC(N)C(O)C2O[C@@H]2OC(CO)C(O)C2O)C(N)C(O)C1O (stereo partly drawn)	x	n[2.33 µM]	x	x	x	x
CCC(=O)N1N=C(c2ccc(NS(=O)(=O)c3ccc(C)cc3)cc2)CC1c1ccco1 (stereo not drawn)	n	x	n	x	n	n
Fc1ccc(CNCc2ccccc2Cl)cc1	n	2.8µM	20µM	x	u	n
N#Cc1ccc(-n2nccc2-c2cnc3n(c2=O)CCS3)cc1	n	n[12.7 µM]	50µM	n	n	n
CCOC(=O)N1CCc2c(sc3c2c(=O)n(CCc2ccccc2)c(=O)n3Cc2c(F)cccc2Cl)C1	x	n	n	n	n	x
CCOC(=O)/C=C1\CN(C(C)c2ccccc2)S(=O)(=O)c2ccccc21 (stereo not drawn)	n	18µM	79µM	n	n	n
Cc1cccc(C)c1Nc1c(-c2ccsc2)nc2ccccn12	x	14µM	45µM	u	u	x
Cn1c(=O)c(=O)n(C)c2cc(N3CCCC3)c(NC(=O)c3ccc(C(C)(C)C)cc3)cc21	x	11.2µM	n	u	n	x
O=C(O)CC1NC(=S)N(c2ccccc2)C1=O (stereo not drawn)	n	u	u	n	n	n
CCOc1ccc(CN2CCN(C(=O)c3ccccc3)CC2)cc1	n	u	n[11.4 µM]	u	u	n
CC(C)c1ccc(NC(=O)CSC2=Nc3ccccc3C3=NC(CC(=O)NC4CCCCC4)C(=O)N23)cc1 (stereo not drawn)	x	n	n	n	n	x
COC(=O)c1cc(N=C(N)N=C(N)N)cc(C(=O)OC)c1	n	n	n	n	n	x
CCC(C)NC(=O)CSc1nc2cc3c(cc2c(=O)n1CCCC(=O)NCCc1ccc(OC)c(OC)c1)OCO3 (stereo not drawn)	x	n	n	n	n	x
CCCn1nc(C(=O)NNC(=O)CSC(C)C(=O)Nc2cc(C)on2)c2ccccc2c1=O (stereo not drawn)	n	22µM	n	n	n	n

From PubChem BioAssay
